In PubChem BioAssay (Tox21) one finds Potency data, which are given here for 8 molecules.

Values joined by “and” are separate entries in the source; they are usually repeats but may differ in a detail not shown here. Identical values can stand only once. Records with an inconclusive call do not appear. More than one record can exist for a structure, and the calls need not agree. Active and inactive are the calls of the source. Unless noted, the call rests on the fitted dose curve.

The nature of test [1]: Nuclear factor erythroid 2-related factor 2/antioxidant responsive element (Nrf2/ARE) small molecule agonists: qHTS cell viability counter screen in human keratinocytes (AID 1919968; active means well fitted curve in the direction sought with a large enough effect in the repeat runs; an effect the other way counts as inactive or inconclusive; further: nearly all actives have a fitted effect of over 55% in size). In short, it runs like this:
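Fluorescence read-out from CellTiter-Fluor after 1 h at 37 C. Wells held HaCaT-derived ARE-luciferase reporter cells (1,500/well) treated 23 h with DMSO-dissolved compounds. Run in the same wells as the luciferase agonist read.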
On the technique in general: In qHTS, concentration-response curves come from the screen itself.

Test [2] is described as follows: Nuclear factor erythroid 2-related factor 2/antioxidant responsive element (Nrf2/ARE) small molecule agonists: luciferase reporter gene qHTS assay in human keratinocytes (AID 1919969). Further: nearly all actives have a fitted effect of over 35% in size. On the technique in general: In a reporter assay the amount or activity of a reporter protein is the signal.
Test [3] concerns the target Gonadotropin-releasing hormone receptor (Homo sapiens) (UniProt P30968). The test can be described thus: Human gonadotropin-releasing hormone receptor (GnRHR) small molecule agonists, calcium flux assay in GnRHR-HEK293 cells (AID 1920063). Further: nearly all actives have a fitted effect of over 35% in size. The gist of the method:
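Calcium-dye fluorescence, Ex/Em=480/540, recorded every 1 sec over 3 min after compound addition to GnRHR-HEK293 cells. Cells had been seeded 18 hours earlier and dye-loaded for 1 hour at 37 C. Fifteen concentrations, triplicates.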

For test [4], the target named is KiSS-1 receptor (Homo sapiens) (UniProt Q969F8). The test can be described thus: Human kisspeptin (KISS1R) small molecule agonists, calcium flux assay in KISS1R-HEK293 cells (AID 1920064; active means well fitted curve in the direction sought with a large enough effect in the repeat runs; an effect the other way counts as inactive or inconclusive). In short, it runs like this: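 Calcium flux read-out: kinetic fluorescence at Ex/Em=480/540, 1 s intervals over 3 min, after pin-tool compound addition to dye-loaded KISS1R-HEK293 cells. Fifteen concentrations, triplicates.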
Chain of KiSS-1 receptor (Homo sapiens) (Q969F8 whole entry, looked up): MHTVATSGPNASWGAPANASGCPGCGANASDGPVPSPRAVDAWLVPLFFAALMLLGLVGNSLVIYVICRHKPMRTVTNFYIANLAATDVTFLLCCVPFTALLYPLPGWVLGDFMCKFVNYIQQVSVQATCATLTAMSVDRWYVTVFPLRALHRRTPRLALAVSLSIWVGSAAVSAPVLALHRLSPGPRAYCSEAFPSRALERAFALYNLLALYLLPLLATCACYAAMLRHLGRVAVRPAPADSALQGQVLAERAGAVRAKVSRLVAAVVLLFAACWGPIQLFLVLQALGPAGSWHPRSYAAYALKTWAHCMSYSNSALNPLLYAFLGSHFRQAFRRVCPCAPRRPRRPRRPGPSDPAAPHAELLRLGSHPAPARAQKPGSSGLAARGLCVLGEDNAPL
On the technique in general: Calcium flux is commonly read through the fluorescence of an indicator in the cells.

Test [5] is described as follows: G protein-coupled receptor (GPCR) small molecule agonists, calcium flux assay: HEK293 wild type cell line counter screen (AID 1920065). In short, it runs like this:
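Agonist mode; 18 h seeding at 37 C, 1 h dye load at 37 C; compounds pinned from DMSO, ATP as positive control; kinetic fluorescence 480/540 nm, 3 min, 1 s reads; 15 concentrations, triplicate.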

Test [6] can be described thus: p53 small molecule agonists, cell-based qHTS assay with human liver microsomes: qHTS cell viability counter screen (AID 1963579). Further: nearly all actives have a fitted effect of over 45% in size. In short, it runs like this:
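In this multiplexed counter screen, the reporter plates were subsequently treated with CellTiter-Glo so that cell viability, reflected by luminescence, could be recorded for p53RE-bla cells dosed 16 h with compounds under microsomal activation (HLM and NADPH).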

Test [7] in a line: p53 small molecule agonists, cell-based qHTS assay with rat liver microsomes: qHTS cell viability counter screen (AID 1963580). Further: nearly all actives have a fitted effect of over 45% in size. In short, it runs like this:
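After the beta-lactamase ratio was read, CellTiter-Glo was added to the same wells and luminescence measured at 30 min; cells had been treated 16 h at 37 C with compounds, rat liver microsomes and NADPH (0.5 mg/mL final each).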

The nature of test [8]: p53 small molecule agonists, cell-based qHTS assay: qHTS cell viability counter screen (AID 1963581). Further: nearly all actives have a fitted effect of over 45% in size. In short, it runs like this:
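Cytotoxicity read-out: ATP-based luminescence (CellTiter-Glo, 30 min RT) measured in the same wells as the p53 reporter assay, HCT-116 p53RE-bla cells, 16 h compound exposure at 37 C.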

In test [9] the target is 5-hydroxytryptamine receptor 2A (Homo sapiens) (UniProt P28223). The test can be described thus: 5-hydroxytryptamine receptor 2A (HTR2A) small molecule antagonists, cell-based qHTS assay (AID 1963586). Further: nearly all actives have a fitted effect of over 45% in size. Further: potency means the concentration at half of the fitted maximal effect. In short, it runs like this: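 CHO cells stably expressing human HTR2A were plated for 18 h at 37 C, then loaded with calcium dye for 1 h. Compounds were preincubated 5 min at room temperature before DOI (4 nM solution) was added. Kinetic fluorescence was read for 3 min.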
Chain of 5-hydroxytryptamine receptor 2A (Homo sapiens) (P28223 whole entry, looked up): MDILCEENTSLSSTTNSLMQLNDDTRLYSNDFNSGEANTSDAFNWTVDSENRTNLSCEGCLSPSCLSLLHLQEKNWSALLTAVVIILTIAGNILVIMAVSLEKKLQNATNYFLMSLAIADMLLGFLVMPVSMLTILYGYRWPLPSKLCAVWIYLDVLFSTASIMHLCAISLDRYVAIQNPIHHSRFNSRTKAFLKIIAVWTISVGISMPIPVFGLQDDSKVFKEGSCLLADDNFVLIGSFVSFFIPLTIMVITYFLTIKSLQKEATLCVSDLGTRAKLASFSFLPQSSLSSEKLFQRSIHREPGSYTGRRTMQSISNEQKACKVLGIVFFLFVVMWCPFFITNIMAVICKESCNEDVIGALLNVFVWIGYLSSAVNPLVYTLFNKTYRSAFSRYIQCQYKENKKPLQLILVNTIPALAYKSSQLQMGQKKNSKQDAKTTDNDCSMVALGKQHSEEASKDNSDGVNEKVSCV

The target is the same in test [10]. Description: 5-hydroxytryptamine receptor 2A (HTR2A) small molecule agonists, cell-based qHTS assay (AID 1963587). Further: nearly all actives have a fitted effect of over 30% in size. The gist of the method: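 CHO cells stably expressing human HTR2A, plated 18 h, loaded with calcium dye 1 h at 37 C. Agonist mode: compounds added and intracellular calcium fluorescence recorded kinetically for 2 min at 1 sec intervals.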
For test [11], the target named is Muscarinic acetylcholine receptor M1 (Homo sapiens) (UniProt P11229). The test can be described thus: Cholinergic receptor muscarinic 1 (CHRM1) small molecule antagonists, cell-based qHTS assay (AID 1963588). Further: nearly all actives have a fitted effect of over 40% in size. In short, it runs like this: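 Compounds were tested at 15 concentrations in three independent runs. Dye-loaded CHRM1-CHO cells were exposed 5 min at room temperature before stimulation by acetylcholine added at 50nM. Intracellular calcium was read kinetically on FDSS for 3 min.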
Chain of Muscarinic acetylcholine receptor M1 (Homo sapiens) (P11229 whole entry, looked up): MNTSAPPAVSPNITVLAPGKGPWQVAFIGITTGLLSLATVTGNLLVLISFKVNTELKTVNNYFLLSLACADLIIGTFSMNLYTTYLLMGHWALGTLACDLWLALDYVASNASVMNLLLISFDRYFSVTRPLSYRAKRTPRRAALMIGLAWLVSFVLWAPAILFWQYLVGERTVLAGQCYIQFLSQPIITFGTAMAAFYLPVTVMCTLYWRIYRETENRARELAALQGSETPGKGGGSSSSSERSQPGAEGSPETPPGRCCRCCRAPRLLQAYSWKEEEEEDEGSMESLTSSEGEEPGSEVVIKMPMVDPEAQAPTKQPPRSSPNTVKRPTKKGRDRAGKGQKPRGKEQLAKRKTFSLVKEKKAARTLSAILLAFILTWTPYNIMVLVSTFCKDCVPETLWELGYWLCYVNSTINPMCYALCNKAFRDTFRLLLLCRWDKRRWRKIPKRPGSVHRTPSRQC

Test [12] shares this target. Description: Cholinergic receptor muscarinic 1 (CHRM1) small molecule agonists, cell-based qHTS assay (AID 1963589). Further: nearly all actives have a fitted effect of over 35% in size. The gist of the method:
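Calcium flux read-out: kinetic fluorescence at 1 sec intervals after pin-tool compound addition to dye-loaded CHRM1-CHO cells (human M1). Agonist mode; 15 concentrations tested in triplicate independent runs.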

The nature of test [13]: cAMP Responsive Elements (CRE) small molecule agonists, cell-based qHTS assay (AID 1963590). The gist of the method: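 Beta-lactamase reporter readout: LiveBLAzer B/G FRET substrate, 2 h at room temperature, added after 3 h compound treatment of CRE-bla HEK 293T cells at 37 C/5% CO2.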
Test [14] has as its target Beta-2 adrenergic receptor (Homo sapiens) (UniProt P07550). The test can be described thus: Adrenergic beta2 receptor (ADRB2) small molecule antagonists, cell-based qHTS assay (AID 1963592). Further: series mostly up to about 92 µM; nearly all actives have a fitted effect of over 50% in size. In short, it runs like this:
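Assay format: CHO-ADRB2 cells, 18-20hr seeding at 37C/5% CO2, then compound plus 1nM isoproterenol agonist mix for 0.5hr RT. Homogeneous time-resolved fluorescence cAMP detection after 1hr, expressed as 665/615 nm ratio.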

Test [15] has the same target. The test can be described thus: Adrenergic beta2 receptor (ADRB2) small molecule agonists, cell-based qHTS assay (AID 1963593).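 Further: CHO cells stably overexpressing human ADRB2.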 The gist of the method:
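CHO cells stably over-expressing ADRB2 were plated overnight at 37C, then dosed with compounds plus a stimulation mix containing 100uM IBMX and 25uM Ro-20-1724 for 0.5hr at room temperature. cAMP was measured by HTRF competition, 1hr.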

Test [16] concerns the target D(2) dopamine receptor (Homo sapiens) (UniProt P14416). The test can be described thus: Dopamine D2 receptor (DRD2) small molecule agonists, cell-based qHTS assay (AID 1963594). Further: nearly all actives have a fitted effect of over 35% in size. In short, it runs like this: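 HEK293 cells stably expressing human DRD2, pre-treated with PDE inhibitor Ro20-1724 (0.1 mM final) and compound 10 min at room temperature, then stimulated with NKH477 (200nM […]) for 30 min. cAMP read by HTRF (665/620 nm).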

Test [17] shares this target. The test can be described thus: Dopamine D2 receptor (DRD2) small molecule antagonists, cell-based qHTS assay (AID 1963595; active means well fitted inhibition curve with a large enough effect in the signal ratio in the repeat runs, with a control signal flat; the % refers to the signal ratio). In short, it runs like this: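 HTRF cAMP read-out at 665 and 620 nm emission (340 nm excitation). Antagonist mode: compounds were tested against 12 nM quinpirole in DRD2-HEK293 cells, with 200 nM NKH477 raising cAMP and 0.1 mM Ro20-1724 blocking its breakdown.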

Test [18] can be described thus: cAMP Responsive Elements (CRE) small molecule antagonists, cell-based qHTS assay (AID 1963591; active means well fitted inhibition curve with a large enough effect in the signal ratio in the repeat runs, not every such curve was filed as active; the % refers to the signal ratio). The gist of the method: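 HEK293T CRE-bla; 18 h preincubation; compound pin-transfer; NKH477 0.25 uM final, 3 h, 37 C; LiveBLAzer FRET substrate 2 h RT.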

Chain of Gonadotropin-releasing hormone receptor (Homo sapiens) (P30968 whole entry, looked up): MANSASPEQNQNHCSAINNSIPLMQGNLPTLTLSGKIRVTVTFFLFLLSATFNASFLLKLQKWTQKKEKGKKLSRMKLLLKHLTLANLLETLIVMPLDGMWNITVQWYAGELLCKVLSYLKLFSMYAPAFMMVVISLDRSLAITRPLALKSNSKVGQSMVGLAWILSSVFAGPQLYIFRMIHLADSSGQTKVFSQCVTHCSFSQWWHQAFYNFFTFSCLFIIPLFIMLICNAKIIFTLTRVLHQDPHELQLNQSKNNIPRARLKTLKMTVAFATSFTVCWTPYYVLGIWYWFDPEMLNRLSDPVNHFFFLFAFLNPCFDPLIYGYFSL
Chain of Beta-2 adrenergic receptor (Homo sapiens) (P07550 whole entry, looked up): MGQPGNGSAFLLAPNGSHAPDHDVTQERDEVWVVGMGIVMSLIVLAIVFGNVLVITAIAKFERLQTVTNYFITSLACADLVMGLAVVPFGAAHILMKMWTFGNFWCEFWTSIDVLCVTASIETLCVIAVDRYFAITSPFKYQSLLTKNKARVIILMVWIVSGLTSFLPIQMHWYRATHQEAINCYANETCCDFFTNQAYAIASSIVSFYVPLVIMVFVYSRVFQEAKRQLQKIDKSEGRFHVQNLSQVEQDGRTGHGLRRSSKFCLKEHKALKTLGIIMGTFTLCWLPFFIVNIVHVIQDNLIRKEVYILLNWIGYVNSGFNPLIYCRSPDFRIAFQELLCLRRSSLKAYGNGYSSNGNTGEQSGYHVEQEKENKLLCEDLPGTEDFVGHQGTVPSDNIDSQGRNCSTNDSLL
Chain of D(2) dopamine receptor (Homo sapiens) (P14416 whole entry, looked up): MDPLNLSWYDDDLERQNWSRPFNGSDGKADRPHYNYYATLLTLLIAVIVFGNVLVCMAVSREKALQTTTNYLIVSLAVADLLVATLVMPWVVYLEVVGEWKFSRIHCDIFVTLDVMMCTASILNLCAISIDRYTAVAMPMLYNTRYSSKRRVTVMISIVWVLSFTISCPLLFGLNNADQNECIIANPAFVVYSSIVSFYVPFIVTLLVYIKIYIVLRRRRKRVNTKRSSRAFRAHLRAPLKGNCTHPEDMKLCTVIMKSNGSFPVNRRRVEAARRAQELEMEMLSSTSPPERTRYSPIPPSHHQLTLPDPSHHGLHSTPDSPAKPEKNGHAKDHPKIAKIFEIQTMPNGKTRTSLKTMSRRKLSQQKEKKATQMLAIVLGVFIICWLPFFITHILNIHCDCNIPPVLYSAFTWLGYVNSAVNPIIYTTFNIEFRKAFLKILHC

Take `CC(=O)/C=C/C1=C(C)CCCC1(C)C`: the Potency entry in test [1], in test [2], in test [3], in test [4], in test [5] and in [6] was “inactive” each time. Also, the Potency result in [7], in test [8], in [9], in test [10], in [11] and in test [12] was “inactive” each time. Further, the Potency result in [13], in test [14], in [15], in [16] and in test [17] was “inactive” in each case.

Turning to `CCCCCCC(C)(C)S`, the Potency entry in [1], in [2], in test [3], in [4], in [5] and in test [6] was “inactive” throughout. The Potency result in [7], in test [8], in [9], in test [10], in test [11] and in [12] was “inactive” in each case. For the same molecule, the Potency result in test [13], in test [18], in [14], in test [15], in test [16] and in test [17] was “inactive” throughout.

Consider `OCc1cccnc1`, for which the Potency result in test [1], in [2], in test [3], in test [4], in test [5] and in [6] was “inactive” throughout. Moreover, the Potency entry in [7], in test [8], in test [9], in [10], in test [11] and in [12] was “inactive” each time. Further, the Potency result in test [13], in test [18], in test [14], in test [15] and in [17] was “inactive” in each case.

Regarding `CC(=O)O[C@]1(C(C)=O)CC[C@H]2[C@@H]3C=C(Cl)C4=CC(=O)[C@@H]5C[C@@H]5[C@]4(C)[C@H]3CC[C@@]21C`, the Potency entry in test [1], in test [2], in test [3], in test [4], in [5] and in test [6] was “inactive” each time. In addition, the Potency entry in test [7], in test [8], in [14], in [15], in [16] and in [17] was “inactive” each time.

For the molecule `CC(=O)Nc1ccccc1`, the Potency result in [1], in test [2], in [3], in test [4], in test [5] and in test [6] was “inactive” each time. The Potency entry in [7], in test [8], in [9], in test [10], in test [12] and in [13] was “inactive” throughout. In addition, the Potency entry in test [18], in test [14], in test [15], in test [16] and in test [17] was “inactive” throughout.

Consider `O=C(c1ccccc1)C(O)c1ccccc1` (configuration not stated), for which the Potency result in test [1], in [2], in test [3], in [4], in test [5] and in test [6] was “inactive” in each case. For the same molecule, the Potency entry in [8], in [10], in test [11], in test [12], in [13] and in test [18] was “inactive” throughout. In addition, the Potency result in [14], in test [15] and in test [16] was “inactive” in each case. Besides, the Potency entry in [9] is “inactive and 729 nM (active)”.

In the case of `Cc1ccc(C)c(OCCCC(C)(C)C(=O)O)c1`, the Potency entry in test [1], in test [2], in test [3], in [4], in test [5] and in test [6] was “inactive” each time. For the same molecule, the Potency result in [7], in test [8], in test [18], in [14], in test [16] and in test [17] was “inactive” in each case.

With `COc1c(Cl)c(Cl)c(Cl)c(Cl)c1Cl`, the Potency entry in [1], in [2], in [3], in test [4], in [5] and in test [6] was “inactive” in each case. Moreover, the Potency result in test [7], in test [8], in test [9], in test [10], in test [11] and in [12] was “inactive” each time. In addition, the Potency entry in test [13], in [18], in test [14], in test [15], in test [16] and in test [17] was “inactive” each time.
